Sampled rows, rich in hits. Any-hit rate of the full collection: about 19%.
TDP1 cell CPT: qHTS for Inhibitors of human tyrosyl-DNA phosphodiesterase 1 (TDP1): qHTS in cells in presence of CPT; hit rate 12% among 420,000; AID 686979, 2013; Potency, µM (titrated, usually from 46.2 µM), usual class: inhibitors; chicken DT40 Tdp1-/-;hTDP1 cells + 20 nM CPT, ATP luminescence, 48 h; also: nearly all actives have a fitted effect of over 55% in size
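Chicken DT40 Tdp1-/- cells complemented with human TDP1, 400 cells/well, exposed to compounds plus 20 nM camptothecin for at least 48 h at 37 C; viability read as ATP content by CellTiter-Glo luminescence.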
SW480 rerep: A quantitative high throughput screen for small molecules that induce DNA re-replication in SW480 colon adenocarcinoma cells; AID 624297, 2012; Potency, µM (top dose mostly 46.1 µM), hits mostly activators; hit rate 1.8% among 340,000; SW480 DNA re-replication, Hoechst DNA content imaging, 48 h; also: nearly all actives have a fitted effect of over 55% in size
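Readout is total intensity of Hoechst-stained nuclei, excited at 405 nm and collected at 500-530 nm. Compound treatment lasted 48 hr at 37 C in 5% CO2 before staining.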
BCR signal inh: qHTS Assay to Find Inhibitors of Chronic Active B-Cell Receptor Signaling | AID 493014, 2011 | Potency, µM (top dose mostly 46.1 µM), actives largely listed as inhibitors | ABC-DLBCL IkBa-CBG/CBR reporter, luminescence ratio, 4 h | hit rate 0.05% among 340,000; active = well fitted inhibition curve with a large enough effect in the signal ratio, with a control signal flat, not every such curve was filed as active; inconclusive = small, poorly fitted or top-dose-only effect, or effect the other way, or a change in a side signal; the % refers to the signal ratio
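Doxycycline induced both beetle luciferases in TMD8 lymphoma cells; IKK-driven degradation limits the IkappaBalpha-fused green signal, while red luminescence normalises for cell number and nonspecific effects. Compounds tested up to 46 uM, 4 hrs.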
TDP1 cell noCPT: qHTS for Inhibitors of human tyrosyl-DNA phosphodiesterase 1 (TDP1): qHTS in cells in absence of CPT; DT40 Tdp1-/- hTDP1 cells, no CPT, ATP luminescence, 48 h; Potency, µM (highest dose often 46.2 µM), hits mostly inhibitors; hit rate 15% among 420,000; AID 686978, 2013; also: nearly all actives have a fitted effect of over 55% in size
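Growth kinetics read by CellTiter-Glo luminescence after ≥48 hr at 37 °C. Cells: DT40 Tdp1-/- stably carrying human TDP1, 400 per well, compound exposure in the absence of CPT (DMSO vehicle).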
MCF10A rereplic: A quantitative high throughput screen for small molecules that induce DNA re-replication in MCF 10a normal breast cells. MCF 10A DNA re-replication, Hoechst nuclear intensity, 48 h. Potency, µM (top dose mostly 46.1 µM), actives largely listed as activators. hit rate 2.9% among 350,000; also: nearly all actives have a fitted effect of over 50% in size
IL1B secr inh: qHTS for Inhibitors of Inflammasome Signaling: IL-1-beta AlphaLISA Primary Screen. THP-1 LPS/ATP IL-1B secretion, AlphaLISA, 16 h; active compounds read low. activity change, % at 57.5 µM. hit rate 4.7% among 360,000; in the data active = activity change below about -50%; inconclusive = mostly about -30% to -49%
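Secreted IL-1B measured by AlphaLISA bead assay after 16 h compound exposure of THP-1 cells; compounds (final up to 57.5 uM) added 1 h before LPS (250 ng/mL) and ATP (1.25 mM) stimulation; lower signal means less secretion.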
A number is an active result; n = inactive; u = inconclusive; x = no result shown; ! = not confirmed by another sample; [ ] = another dose, or the depositor's remark. Unless noted, calls follow the shape of the dose curve; as a rule, active = well fitted curve in the direction sought with a large enough effect; inconclusive = small, poorly fitted or top-dose-only effect, or another doubt; inactive = no such curve, though single readings can be large; an effect the other way counts as inactive or inconclusive.

SMILES	TDP1 cell CPT	SW480 rerep	BCR signal inh	TDP1 cell noCPT	MCF10A rereplic	IL1B secr inh
CCOc1ccc(-c2cccc(NS(=O)(=O)c3ccc(C)s3)c2)nn1	23µM	x	x	u	x	x
CS(=O)(=O)c1ccccc1-c1nnc(NC(=O)c2ccc3ncsc3c2)o1	u	u	n	u	n	n
O=C(Nc1cccc([N+](=O)[O-])c1)c1ccc2ccccc2c1O	23µM	n	u	15µM	u	-63
Cc1ccc(OCC(=O)NCC2(N3CCOCC3)CCCCC2)cc1C	20.6µM	x	x	16.4µM	x	x
CC1CN(C(=O)/C=C/c2ccccc2[N+](=O)[O-])CC(C)O1 (centres undefined)	n	n	n	n	n	n
N#Cc1c(C(F)(F)F)cc(-c2ccccc2)nc1SCC(=O)Nc1sc2c(c1C#N)CCC2	13µM	n	n	10µM	n	n
O=C(c1ccoc1)N1CCN(c2cc(-c3ccncc3)nc3cc(-c4cccc(Cl)c4)nn23)CC1	13µM	x	x	5.8µM	x	n
COc1ccc(CCNC(=O)C(C)n2nc(C)c3sc4ccccc4c3c2=O)c(OC)c1 (centres undefined)	20.6µM	x	x	16.4µM	x	x
COc1ccccc1NC(=O)CSc1c2c(nc3ccccc13)CCC2	u	n	u	u	n	u
COCCCNC(=O)C(C)n1c2ccccc2c2cnn(C)c(=O)c21 (centres undefined)	n	x	x	n	x	x
Cc1ccc(CNC(=O)c2cc3cc(C)ccc3n2C)cc1	n	x	x	n	x	x
CCc1ccc(NC(=O)CSc2nc(NS(=O)(=O)c3ccccc3)cc(=O)[nH]2)cc1	25.9µM	n	n	16.4µM	n	-55.4
CCCc1cc(=O)[nH]c(SCC(=O)Nc2ccc(N3CCCCC3)cc2)n1	n	n	n	u	n	n
O=C(NCc1ccccn1)C1CCN(S(=O)(=O)N2CCC3(CC2)OCCO3)CC1	n	12µM!	n	n	u	n
OC1C2COC(O2)[C@H](O)C1O (some centres undefined)	n	x	x	n	x	x
Cc1nnc(SCC(=O)Nc2cccc([N+](=O)[O-])c2)n1CC1CCCO1 (centres undefined)	n	n	u	n	n	n
CCc1ccc(C2C(C(=O)Nc3ccccc3C)=C(C)Nc3nc(SCc4cccc(OC)c4)nn32)cc1 (centres undefined)	n	x	n	n	x	x
CCOCCn1c(CN2CCN(C)CC2)nc2c1c(=O)n(C)c(=O)n2C	n	n	n	n	n	n
Cc1ccc(C(OCCN(C)C)c2cccc(C(F)(F)F)c2)cc1 (centres undefined)	23.1µM	n	u	23.1µM	n	-66.7
CC1=NN(C(=O)Cc2ccc([N+](=O)[O-])cc2)C(O)(c2cccnc2)C1 (centres undefined)	18.4µM	n	n	u	n	n
Cc1nc2sccn2c(=O)c1CCN1CCC(=C(c2ccccc2)c2ccc(F)cc2)CC1	13.3µM	n	u	11.9µM	5.17µM	x
Cc1ccc(NC(=O)c2nc(S(=O)(=O)Cc3ccccc3)ncc2Cl)cc1	1.5µM	n	u	0.92µM	u	-103
CC(=O)Nc1ccc(S(=O)(=O)N2CCN(CC3CC4C=CC3C4)CC2)cc1 (centres undefined)	u	1.3µM	n	u	n	n
CC1=C(C(=O)N(C(C)C)C(C)C)CC(CC(=O)NC2CCCC2)C(=O)N1Cc1ccc(C(C)(C)C)cc1 (centres undefined)	21µM	x	x	23µM	x	-68
COc1ccc(C(=O)CN2C(=O)NC3(CCCCCC3)C2=O)cc1	n	n	x	n	n	n
SMILES	TDP1 cell CPT	SW480 rerep	BCR signal inh	TDP1 cell noCPT	MCF10A rereplic	IL1B secr inh
C=CCNc1nc(-c2ccccc2)c(C(=O)OCC)cc1C#N	u	u	n	10µM	15µM	n
O=C(COc1ccccc1)NC1CCSC1=O (centres undefined)	n	n	n	n	n	n
Cc1ccc(/C=C2\SC(=S)N(CCC(=O)NNC(=O)c3cccnc3)C2=O)cc1	16µM	n	u	9.2µM	n	n
Cc1ccc(C(=O)Nc2cccc(C(=O)NC3CCCCC3)c2)cc1	23µM	n	x	u	n	n
CCOC(=O)c1sc2ncn(CC(=O)Nc3ccc(OCC)cc3)c(=O)c2c1C	n	x	x	n	x	x
O=C(O)CCNc1nc(-c2ccccc2)nc2ccccc12	n	n	n	u	n	n
COc1cccc(N2CCN(CC(=O)NCc3ccccc3)CC2)c1	n	n	n	n	n	n
Cc1ccc(Cc2c(-c3cccc(Cl)c3)nc3c4ccccc4ccn23)cc1	u	x	x	u	x	n
Cc1cccc(N=C2CCCC2C(=O)Nc2cccc(C)c2C)c1C (centres undefined)	n	n	x	n	n	n
Oc1ccc(C[C@H]2CNCCN2CC2CCCCC2)cc1	u	n	n	16µM	n	n
Nc1ncnc2c1nc(Cl)n2C1OC(CO)C(O)C1O (centres undefined)	0.366µM	x	x	0.461µM	x	x
COc1ccccc1NC(=O)CSc1nnc(CNC(=O)c2cccs2)o1	n	n	u	n	n	-77
COc1ccc(CN2C(=O)C(CC(=O)NC3CCCCC3)CC(C(=O)N(C(C)C)C(C)C)=C2C)cc1 (centres undefined)	u	x	x	15µM	x	n
NC(=S)NNc1ccnc2cc(Cl)ccc12	n	n	u	u	n	n
COCCNCC(=O)Nc1ccc(C)c(S(=O)(=O)N2CCCCC2)c1	n	n	n	n	n	n
CCOC(=O)c1c(NC(NC(=O)C(C)C)C(Cl)(Cl)Cl)sc2c1CCC2 (centres undefined)	15µM	u	n	16µM	23µM	n
COc1cccc(CNC(=O)CCS(=O)(=O)Cc2ccc(C)cc2)c1	n	n	n	u	n	n
O=C(N/N=C/c1c(O)n(-c2ccccc2Cl)c(=O)c2ccccc12)c1cccnc1	u	16µM	u	n	u	n
Cc1ccc(OCC(=O)Nc2oc(-c3ccccc3)c(-c3ccccc3)c2C#N)cc1	21µM	n	x	16µM	16µM	n
O=C(Nc1ncc(Cc2ccccc2Cl)s1)C1=NCCN1	21µM	n	n	u	n	n
CC1CCCCN1S(=O)(=O)Cc1ccccc1Cl (centres undefined)	n	n	n	n	n	n
Cc1cccc(NC(=O)Cc2csc(COc3cccc(C)c3)n2)c1	n	x	x	n	x	x
C=CCN(C(=O)c1ccc2snnc2c1)c1ccccc1	n	n	n	n	n	n
O=C(Nc1ccc(N2CCOCC2)cc1)c1csc([C@H]2C[C@H](O)[C@@H](CO)O2)n1	n	x	x	n	x	n
